# Hits are enriched below; roughly 3.8% of the tested compounds scored in any of these assays.
# TIM10 inh = TIM10 yeast growth inhibition. S. cerevisiae TIM10 strain growth, BacTiter-Glo luminescence, 24 h. inhibition, % at 10 µM. hit rate 1.4% among 330,000;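 active = inhibition of 40% or more at the single tested concentration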;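 also: wild-type TIM10 isogenic control strain grown at permissive 25 °C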
# tim23-1 inh = inhibits growth of tim23-1 mutant yeast | inhibition, % at 20 µM | S. cerevisiae tim23-1 growth, BacTiter-Glo luminescence, 24 h | hit rate 1.3% among 330,000 | AID 463212;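 active = growth inhibition of the mutant yeast at or above 50%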;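 also: temperature-sensitive mutant grown at 25 °C; plate controls were DMSO-treated mutant yeast for no effect and medium wells lacking yeast for full effect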
# tim10-1 inh = inhibits growth of tim10-1 mutant yeast; inhibition, % at 20 µM; hit rate 2.2% among 330,000; S. cerevisiae tim10-1 ts strain growth, BacTiter-Glo, 24 h; AID 463190;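 active = inhibition of at least 40%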;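 also: mutant grown at 25 °C; 0% = DMSO wells with yeast and 100% = wells holding no yeast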
# NLRP3 yeast inh = NALP3 inhibition in yeast. Yeast reconstituted NLRP3/ASC/caspase-1, beta-gal luminescence, 24 h. inhibition, % at 10 µM. hit rate 0.39% among 330,000. AID 2825;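 active = inhibition of 50% or more; inactive = inhibition below 50%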;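 also: plate controls were induced DMSO wells for no effect and uninduced yeast grown without galactose for full effect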
# CR mimetic SO = yeast age-related superoxide inhibition as caloric restriction mimetic | S. cerevisiae aged cells, superoxide DHE fluorescence; hits give low values | superoxide response (% of plate mean), % at 10 µM | hit rate 0.18% among 330,000;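 active = superoxide response under a set limit, about three screen SD below normal, cut at about 65% in these data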;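 also: yeast aged for seven days with compound at 30 °C before DHE staining; 100% = average MFI of all compound-treated wells on the plate with controls excluded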
# tim10-1 conf = confirmation of tim10-1 mutant yeast growth inhibitors. hit rate 56% among 7,400. shares compounds with tim10-1 inh. AID 463213. S. cerevisiae tim10-1 ts strain growth, BacTiter-Glo, 24 h. inhibition, % at 20 µM;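 active = inhibition of yeast growth at or above a set limit in either of two repeat tests at 20 µM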;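 also: tim10-1 mutant grown at permissive 25 °C to find synthetic lethal compounds; 0% = DMSO yeast wells and 100% = medium wells without yeast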
# TIM10 conf = TIM10 yeast growth inhibition, confirmed. shares compounds with TIM10 inh. inhibition, % at 10 µM. S. cerevisiae tim10 strain growth, BacTiter-Glo luminescence, 24 h. AID 463215. hit rate 63% among 4,600;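 active = inhibition of yeast growth at or above a set limit in either of two replicates at 10 µM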;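 also: this counterscreen used the strain with wild-type TIM10; 0% = yeast with DMSO and 100% = medium wells lacking yeast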
# The depositor's hits bear a star; . = no result shown.
SMILES,TIM10 inh,tim23-1 inh,tim10-1 inh,NLRP3 yeast inh,CR mimetic SO,tim10-1 conf,others
COc1cc2c(cc1NC(=O)c1ccc3c(c1)OCO3)oc1ccccc12,18,16,-2,10,95,.,
O=C(c1ccccc1[N+](=O)[O-])n1cnc2ccccc21,35,7,33,-1,106,.,
Cc1ccc(NC(=O)CN(C)C(=O)c2ccccc2Cc2ccccc2)cc1,10,12,16,20,.,.,
Cc1ccc(N(CC(=O)Nc2ccccc2-c2ccccc2)S(=O)(=O)c2ccccc2)c(C)c1,11,28,25,16,106,.,
O=S(=O)(O)c1cc2oc(-c3ccccc3)nc2c2ccccc12,1,16,8,17,109,.,
COc1cccc(N2CCN(C(=O)CC(NC(=O)c3ccccc3)c3ccccc3)CC2)c1 (configuration not stated),11,7,8,16,96,.,
Cn1c2ccccc2c(=O)c2c(=O)n(-c3ccccc3)c(-c3ccc(C(C)(C)C)cc3)nc21,82*,47,48*,15,124,-5,TIM10 conf=-8
S=C(NCCSCc1ccc(Cl)cc1)Nc1ccccc1,52*,45,42*,41,98,34*,TIM10 conf=-19
Cc1ccsc1/C=N/NC(=S)NCCc1ccccc1,41*,18,54*,3,117,-17,TIM10 conf=44*
CCCNC(=S)Nc1ccccc1,12,31,-12,8,86,.,
C(=N\Nc1nc(Nc2ccccc2)nc(N2CCCCC2)n1)/c1ccco1,48*,47,50*,20,83,31,TIM10 conf=37*
CC(C)n1c(CSCc2ccc(Cl)cc2Cl)n[nH]c1=S,41*,40,49*,18,97,24,TIM10 conf=49*
CSCc1c(C(=O)NC2CCCc3ccccc32)oc2ccccc12 (configuration not stated),41*,24,50*,16,110,33*,TIM10 conf=-2
Cc1ccc(-n2nnnc2C(Cl)(Cl)c2nnnn2-c2ccc(C)cc2)cc1,62*,48,45*,50,94,15,TIM10 conf=75*
COc1c(O)cc2c(c1O)C(=O)CC(c1ccccc1)O2 (configuration not stated),9,44,28,19,.,.,
CCc1ccc2nc(N(CCCN(C)C)C(=O)c3ccc(S(=O)(=O)N4CCc5ccccc5C4)cc3)sc2c1,28,16,31,12,100,.,
S=C(NCCc1ccc(Cl)cc1)NC1CCCC1,9,21,43*,36,114,13,
CC(C)Oc1ccc(C(=O)NN2C(=O)NC3(CCCCC3)C2=O)cc1,-1,-10,-11,10,77,.,
c1ccc(C2Nc3ccccc3-c3nc4ccccc4n32)cc1 (configuration not stated),47*,38,41*,-25,96,23,TIM10 conf=35*
CS(=O)(=O)c1sc2nc(-c3cccs3)cc(-c3ccccc3)c2c1N,34,7,18,1,114,.,
O=C(NN=C1CCCCCC1)c1ccc(Cl)s1,15,8,9,11,99,.,
C=CC[N+]1(CC=C)CCOCC1,0,0,10,-5,95,.,
CCOc1ccc(N2C(=O)CC(NCCNc3ccc([N+](=O)[O-])cn3)C2=O)cc1 (configuration not stated),6,12,53*,11,93,28*,
O=C(c1ccco1)N1N=C(c2cccs2)CC1c1ccc(F)cc1 (configuration not stated),20,44,37,-3,103,.,
O=C(O)c1ccc(S(=O)(=O)N2CCc3ccccc3C2)cc1,0,9,-8,5,95,.,
SMILES,TIM10 inh,tim23-1 inh,tim10-1 inh,NLRP3 yeast inh,CR mimetic SO,tim10-1 conf,others
CCOC(=O)C1CCN(C(=O)c2oc3ccc4c(c3c2C)C(O)CC2(CCCCC2)O4)CC1 (configuration not stated),28,46,54*,6,110,33*,
CCOC(=O)c1ccc(NS(=O)(=O)c2ccc(Cl)nc2)cc1,16,13,4,15,109,.,
Cc1ccc(NC(=O)CSc2ncccn2)cc1S(=O)(=O)N1CCOCC1,7,11,7,7,105,.,
COc1ccc2nc3oc(C(=O)N4CCN(c5cccc(Cl)c5)CC4)cc3cc2c1,63*,37,60*,12,93,9,TIM10 conf=10
Cc1ccccc1S(=O)(=O)c1c(C)cc(C)n(C(C)C)c1=O,52*,41,41*,-15,84,34*,TIM10 conf=-30
O=C(CN1C(=O)C2CCCCC2C1=O)Nc1cccc([N+](=O)[O-])c1 (configuration not stated),2,12,14,16,103,.,
CCOC(=O)N1CCC2(CC1)C(C(=O)C13CC4CC(CC(C4)C1)C3)C2(C#N)C#N (configuration not stated),63*,43,54*,-1,112,54*,TIM10 conf=45*
COc1ccc(CNC(=S)N/N=C/c2ccc(O)c(OC)c2)cc1,38,31,2,-3,117,.,
COc1cc(/C=N/Nc2cccc3cccnc23)cc(OC)c1O,15,13,9,9,104,.,
O=S(=O)(NCCSc1ccc(Cl)cc1)c1ccc(F)cc1,41*,31,44*,24,101,35*,TIM10 conf=12
C=CCc1ccc(OCCOc2cccc3ccc(C)nc23)c(OC)c1,52*,46,42*,6,122,32*,TIM10 conf=31*
CCN1CCSc2ccc(C(=O)NCc3cccc(Br)c3)cc21,11,46,41*,4,107,35*,
CCCCOc1ccc(Nc2cc(Cl)ccc2C(=O)O)cn1,41*,35,52*,9,166,26,TIM10 conf=34*
O=C(c1cccc(F)c1)N1CCCN(C(=O)c2cccc(F)c2)CC1,-2,6,14,9,103,.,
S=C(NCc1ccco1)Nc1cc(Cl)c(Cl)cc1Cl,42*,43,44*,27,115,28,TIM10 conf=-21
O=S(=O)(c1ccccc1)N1CCC(O)(CSc2ccc(Cl)cc2)CC1,43*,34,44*,-2,111,37*,TIM10 conf=25
Cc1cc(C)n(-c2cc(C(C)(C)C)nc3c(-c4ccc(Cl)cc4)cnn23)n1,34,41,40,10,75,30,

# High-throughput results deposited in PubChem BioAssay by several laboratories.
